From PubChem
MEX-5 binding: C. elegans MEX-5 TCR-2 RNA binding activity; Q9XUB2; MEX-5/FITC-TCR2 RNA binding, fluorescence polarization; stronger effect = lower value; activity score (negative = inhibition of binding), % at 10 µM; 300,000 compounds, 0.38% hits;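 active means inhibition past about -25% in most replicates, and total fluorescence under double the plate's negative control median, limit read from the data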;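 further: 0% = DMSO and -100% = 5 µM competing unlabeled TCR2 RNA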
Target sequence (Q9XUB2 whole entry, looked up): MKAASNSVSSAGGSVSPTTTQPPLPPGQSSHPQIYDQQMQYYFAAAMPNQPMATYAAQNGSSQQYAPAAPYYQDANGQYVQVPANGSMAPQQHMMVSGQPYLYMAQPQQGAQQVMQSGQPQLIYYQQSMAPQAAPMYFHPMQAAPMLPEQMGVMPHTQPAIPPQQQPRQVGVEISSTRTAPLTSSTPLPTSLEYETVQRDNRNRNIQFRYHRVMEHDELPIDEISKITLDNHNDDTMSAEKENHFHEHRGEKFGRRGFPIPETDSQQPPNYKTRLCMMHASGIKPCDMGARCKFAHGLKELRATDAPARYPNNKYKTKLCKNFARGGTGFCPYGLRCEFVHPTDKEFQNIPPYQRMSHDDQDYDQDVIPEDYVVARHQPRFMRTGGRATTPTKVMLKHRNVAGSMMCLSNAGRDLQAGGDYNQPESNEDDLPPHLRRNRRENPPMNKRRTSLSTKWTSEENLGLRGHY
MCL1 BIM primary: MCL1-BIM-BH3 interaction inhibition (human); GST-MCL1 / FITC-Bim-BH3 fluorescence polarization; AID 2057; 320,000 compounds, 0.68% hits; inhibition, % at 10.9 µM;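 active means inhibition above the mean inhibition of all tested compounds plus 3 SD, set per campaign, cut at about 40% in these data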;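 further: 0% = DMSO wells and 100% = unlabeled Bim-BH3 peptide control; higher means more loss of mP so more displacement of Bim peptide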
EBV gp42 inh: EBV gp42 inhibition; Q1HVG2; inhibition, % (tested at 21.74 µM); 220,000 compounds, 0.42% hits; Fluorescence polarization binding assay, mP read-out; in the data active means inhibition above about 50%
E coli Lon inh: inhibits E. coli Lon protease; inhibition, % at 7.94 µM; purified E. coli Lon protease, fluorescence polarization; 360,000 compounds, 0.42% hits; P0A9M0; in the data active means inhibition above about 13%, passing the limit was not always enough;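 further: 0% = enzyme with probe and DMSO and 100% = no enzyme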
GLD-1 RNA inh: GLD-1-TGE RNA interaction inhibition (C. elegans); purified GLD-1 + fluorescein TGE RNA, fluorescence polarization; inhibition, % at 5.96 µM; 320,000 compounds, 0.44% hits; AID 2280;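 active means percent inhibition above a per-plate cutoff, the plate mean of test compounds plus 3 SD, cut at about 30% in these data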;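 further: 0% = DMSO wells with GLD-1 and probe and 100% = wells lacking GLD-1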
BCLXL inh: Bcl-xL (human) inhibition. Q07817. GST-Bcl-xL / FITC-Bim BH3 peptide fluorescence polarization. inhibition, % at 10.9 µM. 320,000 compounds, 0.7% hits;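 active means inhibition above the mean of all tested compounds plus 3 SD, cutoff set per campaign, cut at about 30% in these data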;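 further: 0% = DMSO wells and 100% = unlabeled Bim-BH3 peptide competitor; inhibitors lower millipolarization by displacing the labeled peptide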
Target sequence (Q07817 whole entry, looked up): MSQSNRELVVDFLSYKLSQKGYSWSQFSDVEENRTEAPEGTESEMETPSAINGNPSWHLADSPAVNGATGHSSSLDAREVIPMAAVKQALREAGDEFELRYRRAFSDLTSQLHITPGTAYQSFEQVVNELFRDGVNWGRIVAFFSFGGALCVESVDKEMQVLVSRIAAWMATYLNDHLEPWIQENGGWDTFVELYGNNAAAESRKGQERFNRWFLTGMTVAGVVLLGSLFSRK
E coli Lon conf: E. coli Lon inhibition confirmation; inhibition, % at 7.94 µM; purified E. coli Lon, fluorescence polarization; AID 602230; 1,400 compounds, 31% hits; shares compounds with E coli Lon inh; in the data active means inhibition above about 16%;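 further: 0% = enzyme with probe and DMSO and 100% = no enzyme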
The depositor's hits bear a star; ? = inconclusive; / = no result given; + = active, no number. The list is not random: actives were taken first. Their share in the collection is about 1.5%.

SMILES | MEX-5 binding | MCL1 BIM primary | EBV gp42 inh | E coli Lon inh | GLD-1 RNA inh | BCLXL inh | E coli Lon conf
COc1ccc(-n2c(N)c(C(=O)Nc3c(C)n(C)n(-c4ccccc4)c3=O)c3nc4ccccc4nc32)cc1 | -11.9 | 22.9 | -0.5 | 6.2 | 14.6 | 23.5 | /
COc1cccc2c1C(=O)c1c(O)c3c(c(O)c1C2=O)CC(O)(C(C)=O)CC3OC1CC(N(C)C)C(O)C(C)O1 (stereo not given) | / | / | / | + | / | / | +
COc1cc(C(=O)NC(C)C2CC3CCC2C3)ccc1OC(F)F (stereo not given) | / | 5.5 | / | -0.3 | -0.5 | 6.9 | /
Cc1cc2cc(CNC(=O)c3cccc([N+](=O)[O-])c3)ccc2[nH]1 | -0.7 | 7.0 | -4.5 | 23.8* | 3.0 | 7.1 | -9.8
c1coc(-c2cnc3ccccc3n2)c1 | / | / | / | 35.5* | / | / | 6.0
Cc1ccc(N2C(=O)c3cccc4c(N)ccc(c34)C2=O)c2cccnc12 | -9.7 | 15.6 | 39.3 | 161.3* | -0.3 | 30.4* | -34.4
COc1ccc(CN2CCN(c3ccccc3OC)CC2)c(OC)c1 | -0.4 | 2.0 | / | 1.3 | -2.0 | 0.8 | /
CCCCn1c(N)c(N(CCC(C)C)C(=O)C2=COCCO2)c(=O)[nH]c1=O | -10.8 | 19.8 | / | 36.2* | 11.9 | 16.1 | 4.5
COc1cccc(-n2c(=O)c3sccc3n(CC(=O)NC3CCCC3)c2=O)c1 | -2.1 | 3.6 | / | 7.5 | -0.9 | -0.1 | /
Nc1[nH]c(C(=O)c2ccccc2)c(-c2cccnc2)c1C(=O)NCCc1ccc(Cl)cc1Cl | / | / | / | + | / | / | -1.2
Cc1ccc(/C=C2/SC(=O)NC2=S)o1 | / | / | 41.3 | 89.4* | / | / | 106.8*
O=C(OCc1c(-c2ccccc2)ncc2ccccc12)c1ccc(F)cc1 | / | / | / | -7.7 | -0.9 | / | /
CC(=O)C1=C(O)C(=O)N(c2ccc(Br)cc2)C1c1ccc(Br)cc1 (stereo not given) | -0.7 | -2.3 | / | 30.2* | 6.2 | 2.5 | -7.1
COCCn1nnnc1CN(Cc1ccco1)Cc1cc2cc3c(cc2[nH]c1=O)OCO3 | 0.8 | -2.5 | -15.6 | 22.7* | -8.6 | -4.8 | 6.1
CC1(C)CC(=O)C2=C(C1)OC(N)=C(C#N)C2c1ccc(OC(=O)N2CCOCC2)cc1 (stereo not given) | 0.5 | -5.1 | -7.9 | -2.7 | 5.1 | -0.2 | /
CCN(CC)c1nc(C)c2c(c1C#N)CC(C)(C)OC2 | 0.6 | 3.7 | -13.9 | 0.3 | -1.7 | 7.9 | /
Cc1csc2nc(CNS(=O)(=O)c3ccc4c(c3)OCCO4)cn12 | -0.6 | -2.1 | -6.7 | -6.0 | 1.5 | -3.2 | /
O=CNCCCc1nc2ccccc2n1CCc1ccccc1 | 3.9 | / | / | 18.0* | / | / | 4.5
Clc1cccc(-c2nc3ccc(Cl)cn3c2Cc2ccsc2)c1 | / | / | / | 19.6* | / | / | 112.7*
COc1cc(-c2[nH]nc3c2C(c2ccco2)C(C#N)=C(N)O3)cc(OC)c1OC (stereo not given) | -2.0 | -3.3 | 0.0 | 2.0 | -2.3 | 5.8 | /
COc1ccc(N2CCN(C(=O)CN3C(=O)c4ccccc4S3(=O)=O)CC2)cc1 | -1.4 | -2.9 | -3.9 | 19.8* | 0.7 | 5.2 | -7.5
O=C(c1cnccn1)N1CCN(S(=O)(=O)c2ccc3ccccc3c2)CC1 | 2.1 | -11.1 | -14.2 | 20.1* | -5.0 | -6.9 | 1.2
C[C@H](CO)N1C[C@H](C)[C@H](CN(C)C(=O)Nc2cccc(F)c2)Oc2cc(C#CC3(O)CCCC3)ccc2S1(=O)=O | / | / | / | 12.5* | / | / | -2.4
CCCCN(C(=O)C1=COCCO1)c1c(N)n(CCC)c(=O)[nH]c1=O | -2.3 | 10.9 | / | -1.1 | 10.4 | 11.6 | /
FC(F)Sc1ccc(NC(=S)NC2CCC(NC(=S)Nc3ccc(SC(F)F)cc3)CC2)cc1 (stereo not given) | 0.3 | -21.4 | -2.4 | -3.7 | -7.1 | -15.0 | /
SMILES | MEX-5 binding | MCL1 BIM primary | EBV gp42 inh | E coli Lon inh | GLD-1 RNA inh | BCLXL inh | E coli Lon conf
COc1ccc(/C=N/N(C)C2=NS(=O)(=O)c3ccccc32)cc1 | 2.4 | 2.0 | / | 7.0 | 3.7 | 7.1 | /
Cc1ccc(C)c(CN2CCC(CNC(=O)Nc3ccc(Br)cc3F)CC2)c1 | -2.3 | / | / | -5.0 | / | / | /
COc1cc(/C=N/NC(=O)COc2ccc(-n3cnnn3)cc2)ccc1OCC(N)=O | 1.2 | 5.7 | -3.5 | 21.8* | 3.2 | 2.3 | -3.3
CC(C)N1CC=C2C(C#N)=C(N)C(C#N)(C#N)C(c3ccccc3)C2C1 (stereo not given) | ? | 128.2* | 72.1* | 52.8* | 92.7* | 117.0* | 19.8*
Cc1ccc(C(=O)N/C(=C/c2cccnc2)C(=O)NCc2ccco2)cc1 | 0.0 | -2.5 | 7.3 | 3.8 | -6.7 | -1.8 | /
Cc1cc(C(C)(C)C)oc1C(=O)N1CCN(C(=O)c2oc(C(C)(C)C)cc2C)CC1 | 2.5 | / | 9.1 | 0.6 | / | / | /
COc1ccc(S(=O)(=O)N2CCN(C(=O)CNC(=O)c3ccc4c(c3)OCO4)CC2)cc1 | -7.4 | -3.9 | / | 53.1* | -3.2 | 0.7 | -6.6
O=C(NCc1cc(C(F)(F)F)ccc1Cl)c1cccc2c1C(=O)c1ccc(N3CCC(N4CCCCC4)CC3)cc1S2(=O)=O | / | / | / | -73.2 | / | / | /
CCN(CC)S(=O)(=O)c1ccc2nnn(OCC(=O)Nc3cccc(C#N)c3)c2c1 | 1.1 | 6.7 | -15.3 | 18.1* | 1.5 | 5.0 | -4.7
COc1ccc(CN2C(=O)c3cccnc3C2=O)cc1S(=O)(=O)NCc1ccc(C)o1 | 2.1 | -6.2 | / | -2.8 | 4.9 | -4.0 | /
Fc1ccc(CN2CC[C@H]3C=CCc4cccc(c43)C2)cc1 | / | 11.4 | / | 30.2* | 0.0 | 9.2 | -9.0
CCn1c(CC(=O)Nc2ccccc2F)nnc1SCC(=O)NC1CCCC1 | 0.5 | -0.9 | / | 16.9* | 0.5 | -5.6 | 4.6
O=C(COC(=O)Cc1ccc(Cl)cc1)NC1CCCC1 | / | 11.0 | / | 49.8* | -0.2 | 5.2 | -11.4
CN(C)C(=O)c1cn(-c2ccccc2)c(=O)c2ccccc12 | 0.8 | -0.3 | -14.2 | -6.9 | 6.0 | -2.5 | /
COc1cccc(/C=N/NC(=O)c2c(C)nc3ccc(Cl)cn23)c1OC | -5.4 | 4.7 | / | -2.3 | -3.0 | -1.2 | /
COc1cc(OC)c(OC)cc1/C=C/c1cc(C(=O)O)c2ccccc2n1 | -2.6 | -1.4 | -2.7 | -7.8 | 14.6 | 5.2 | /
Cc1cccc(-c2noc(-c3ccc(Cl)cc3[N+](=O)[O-])n2)c1 | 0.1 | 4.4 | -1.5 | -4.9 | 3.5 | 4.3 | /
COc1ccc(C2C(C(=O)c3ccco3)=C(O)C(=O)N2c2nnc(C)s2)cc1 (stereo not given) | -5.8 | 32.0 | 42.8 | 0.8 | 23.9 | 25.8 | /
CC(=O)OC1CC(C)(C)N(OC(=O)c2ccccc2)C(C)(C)C1 | 1.2 | -3.5 | -17.4 | 14.8* | 0.4 | -0.2 | 6.3
COc1ccc(OC)c(CN2CCN(c3ccccc3OC)CC2)c1 | -0.2 | 8.3 | -0.4 | 16.8* | -0.9 | 5.2 | 3.6
COC(=O)c1ccccc1NC(=O)COc1ccc2c(c1)OCO2 | 0.2 | -12.0 | / | 5.3 | -4.3 | -8.6 | /
